Source: PubChem (National Center for Advancing Translational Sciences (NCATS))
Rows were chosen to be rich in hits. Some 1.5% of all compounds tested hit in one or more screens of this group.
FEN1 inhibitor: qHTS Assay for the Inhibitors of Human Flap endonuclease 1 (FEN1). P39748. Recombinant FEN1 flap cleavage, fluorescence, 15 min. Potency, µM (titrated, usually from 114 µM), most hits filed as inhibitors. actives 0.35% (n = 390,000); note: nearly all actives have a fitted effect of over 65% in size
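With each library titrated from low to high concentration, compounds met 10 nM FEN1 for 15 min at room temperature before 50 nM substrate was added; readings at 0 and 15 min fed four-parameter Hill curve fits.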
RECQ1 helicase: qHTS Assay for Inhibitors of RecQ-Like Dna Helicase 1 (RECQ1); AID 2549, 2010; actives 0.54% (n = 240,000); Potency, µM (titrated, usually from 57.3 µM), most hits filed as inhibitors; RECQ1 DNA unwinding, red fluorescence kinetic read; note: nearly all actives have a fitted effect of over 30% in size
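RECQ1T1 50 nM; forked duplex (20 bp + 30-nt ss tails) 200 nM, ATP 2 mM final; pH 8.0, 2 mM MgCl2, 2.5 ug/ml poly(dI-dC); 15 min compound preincubation; discontinuous kinetic read over 2 h at RT.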
WRN helicase inh: qHTS for Inhibitors of WRN Helicase; WRN helicase unwinding, fluorescent forked duplex, kinetic; actives 0.46% (n = 360,000); AID 651768, 2012; Bifunctional 3'-5' exonuclease/ATP-dependent helicase WRN (Homo sapiens), Q14191; Potency, µM (highest dose often 114 µM), actives largely listed as inhibitors; note: nearly all actives have a fitted effect of over 55% in size
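Screening of the MLSMR collection measured strand separation of a quenched forked DNA duplex (100 nM) by 20 nM WRN with 2 mM ATP, all final. Compounds were preincubated with enzyme 15 min at room temperature.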
BLM helicase inh: qHTS Assay for Inhibitors of Bloom's syndrome helicase (BLM) | RecQ-like DNA helicase BLM (Homo sapiens), P54132 | recombinant BLM DNA unwinding, fluorescence dequenching | Potency, µM (top dose mostly 56.1 µM), hits mostly inhibitors | actives 0.2% (n = 350,000) | AID 2528, 2010; note: nearly all actives have a fitted effect of over 35% in size
Target sequence (P54132 whole entry, looked up): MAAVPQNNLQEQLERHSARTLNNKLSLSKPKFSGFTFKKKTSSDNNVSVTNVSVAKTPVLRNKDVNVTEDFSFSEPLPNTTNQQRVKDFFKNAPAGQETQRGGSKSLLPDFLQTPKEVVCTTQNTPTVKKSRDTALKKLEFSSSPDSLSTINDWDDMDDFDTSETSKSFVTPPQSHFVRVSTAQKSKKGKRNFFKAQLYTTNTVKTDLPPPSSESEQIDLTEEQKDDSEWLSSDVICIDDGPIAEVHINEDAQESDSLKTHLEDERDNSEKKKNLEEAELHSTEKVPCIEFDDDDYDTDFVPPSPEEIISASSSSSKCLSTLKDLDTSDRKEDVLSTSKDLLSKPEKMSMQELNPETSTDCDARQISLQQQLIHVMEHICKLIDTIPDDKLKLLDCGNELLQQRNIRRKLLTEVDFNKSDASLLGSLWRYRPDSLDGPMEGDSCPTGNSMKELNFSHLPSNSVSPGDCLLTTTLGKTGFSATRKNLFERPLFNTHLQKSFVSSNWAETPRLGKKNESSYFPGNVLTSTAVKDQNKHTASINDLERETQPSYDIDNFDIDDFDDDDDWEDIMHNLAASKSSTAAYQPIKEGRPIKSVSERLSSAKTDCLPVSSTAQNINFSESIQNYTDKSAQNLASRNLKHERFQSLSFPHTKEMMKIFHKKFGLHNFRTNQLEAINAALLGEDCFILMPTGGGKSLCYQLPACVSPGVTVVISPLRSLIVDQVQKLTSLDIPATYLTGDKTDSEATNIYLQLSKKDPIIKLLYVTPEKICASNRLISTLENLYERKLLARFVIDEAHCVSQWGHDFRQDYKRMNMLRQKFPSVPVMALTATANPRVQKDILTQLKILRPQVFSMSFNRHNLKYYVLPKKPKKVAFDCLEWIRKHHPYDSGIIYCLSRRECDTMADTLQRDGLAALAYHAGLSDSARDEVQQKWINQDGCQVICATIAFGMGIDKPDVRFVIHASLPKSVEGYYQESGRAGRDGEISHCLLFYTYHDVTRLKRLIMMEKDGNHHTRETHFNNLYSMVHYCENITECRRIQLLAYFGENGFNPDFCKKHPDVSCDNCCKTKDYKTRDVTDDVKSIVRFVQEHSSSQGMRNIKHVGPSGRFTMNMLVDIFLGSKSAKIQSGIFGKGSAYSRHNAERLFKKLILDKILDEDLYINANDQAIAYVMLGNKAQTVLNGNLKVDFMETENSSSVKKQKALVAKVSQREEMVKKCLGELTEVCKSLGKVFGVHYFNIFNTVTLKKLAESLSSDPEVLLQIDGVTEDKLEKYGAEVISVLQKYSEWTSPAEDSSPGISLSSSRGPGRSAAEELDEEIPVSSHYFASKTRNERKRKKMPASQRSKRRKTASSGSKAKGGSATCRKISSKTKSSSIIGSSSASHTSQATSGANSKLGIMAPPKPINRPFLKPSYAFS
PI5P4K alpha inh: qHTS for Inhibitors of phosphatidylinositol 5-phosphate 4-kinase (PI5P4K). Phosphatidylinositol 5-phosphate 4-kinase type-2 alpha (Homo sapiens), P48426. PI5P4Kalpha enzyme, ADP-Glo luminescence, 60 min; hits give low values. max response, %. actives 1.2% (n = 330,000). AID 652105, 2013; active = max response of -50% or lower; inconclusive = between -30% and -50%; inactive = -30% or higher; note: value at the top dose of about 77 µM
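PI5P4Kalpha ADP-Glo assay; 5 microM ATP final; 60 min RT reaction; HEPES pH 7.4/EGTA/CHAPS, 5% DMSO; controls lacking substrate or enzyme; luminescent end-point.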
APE1 inh: qHTS Assay for Inhibitors of the Human Apurinic/apyrimidinic Endonuclease 1 (APE1) | DNA repair nuclease/redox regulator APEX1 (Homo sapiens), P27695 | recombinant APE1, TAMRA/BHQ-2 abasic DNA cleavage fluorescence | Potency, µM (series often up to 65.8 µM), most hits filed as inhibitors | actives 0.35% (n = 350,000) | AID 2517, 2012; note: nearly all actives have a fitted effect of over 55% in size
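APE1 at 0.75 nM preincubated 15 min at room temperature with compound. Reaction then started with 50 nM double-stranded THF-abasic substrate labelled with TAMRA/BHQ-2, and 525/598 nm fluorescence read kinetically. Activity taken as third-minus-first read difference, normalized to DMSO and NSC13755 controls.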
ADP-Glo interf: qHTS for Inhibitors of PI5P4K: ADP-Glo counter assay | shares compounds with PI5P4K alpha inh | ADP-Glo detection counter-screen, luciferase luminescence, no enzyme | Potency, µM (highest dose often 76.9 µM), most hits filed as inhibitors | 1,100 tested, under 10 active | AID 743285, 2014
A number is an active result; – = inactive; ? = inconclusive; · = no result shown; [ ] = another dose, or the depositor's remark. Unless noted, calls come from the whole dose curve; as a rule, active = well fitted curve in the direction sought with a large enough effect; inconclusive = small, poorly fitted or top-dose-only effect, or another doubt; inactive = no such curve, though single readings can be large; an effect the other way counts as inactive or inconclusive.

SMILES	FEN1 inhibitor	RECQ1 helicase	WRN helicase inh	BLM helicase inh	PI5P4K alpha inh	APE1 inh	ADP-Glo interf
Cc1ccc(C)c(NC(=O)Cn2ncc3c(C)n(Cc4ccc(F)cc4)c(C)c3c2=O)c1	–	·	·	–	·	·	·
Cc1csc(NC(=O)CSc2nc3sc(C)c(C)c3c(=O)[nH]2)n1	–	–	–	–	-57	–	–
CCc1ccc(-n2c(=O)c3sc4ccccc4c3n(CC(=O)N(CC)Cc3ccccc3)c2=O)cc1	–	·	·	–	·	·	·
CCc1nc2ccc(C(=O)NCCc3ccc(OC)c(OC)c3)cc2nc1CC	–	·	–	–	–	–	·
CC1Cc2ccccc2N1C(=O)CNc1cccc(S(=O)(=O)N2CCCC2)c1 (configuration not stated)	–	–	?	–	-66	–	–
CCOc1ccc(NC(=S)N(CCN2CCOCC2)Cc2ccc3c(c2)CCCN3CC)cc1	–	–	–	–	–	–	·
Cc1nc2cc(C(=O)NCCC3=CCCCC3)ccc2n1-c1ccc(Br)cc1	–	·	·	–	·	·	·
O=C(NCCc1nc2ccccc2n1CCOc1ccc2ccccc2c1)C1CCCCC1	–	·	·	·	·	·	·
O=c1c2cc(Br)cc(Br)c2oc2nc3n(c(=O)c12)CCCS3	·	–	·	–	·	–	·
Cc1nc(NC(=O)c2ccccc2)sc1-c1cc(C(=O)N2CCOCC2)nn1Cc1ccccc1	·	·	–	·	-55	·	–
CCc1ccccc1N(CC)C(=O)c1c(C)oc2ncnc(N3CCOCC3)c12	–	·	·	–	·	·	·
CCOC(=O)Nc1ccc2c(CNC(C)c3ccccc3OC)cc(=O)oc2c1 (configuration not stated)	–	·	–	–	-90	–	–
S=C(NCc1ccccc1)N1CCc2ccccc2C1	–	–	–	–	-93	–	–
COc1cccc(N2CCN(C(=O)c3ccc(CS(=O)c4ccccc4C)o3)CC2)c1 (configuration not stated)	–	·	–	–	–	–	–
Cc1ccc(SCC(=O)Nc2cccnc2)cc1	–	·	–	·	–	·	·
CCOC(=O)Nc1ccc2c(CN3C(=O)NC(CC)(CC)C3=O)cc(=O)oc2c1	–	–	–	–	–	–	·
CCOc1ccc(-c2ccc(SC)nn2)cc1	–	–	–	–	-50	–	16µM
Cc1ccc(CSCC(=O)N2CCOCC2)cc1	–	–	?	–	-52	–	–
COC(=O)C(Oc1ccc2c(-c3ccc(OC)cc3)cc(=O)oc2c1)c1ccccc1 (configuration not stated)	–	–	–	–	–	–	·
COc1cc(CNc2ccc(N3CCCC3)cc2)cc(Cl)c1OC	–	–	–	–	-66	–	–
CCOC(=O)c1cc(-c2ccc(F)cc2)n(CCC(=O)Nc2nc3ccc(OC)cc3s2)c1C	?	·	·	–	·	·	·
COc1ccc(CN2CCC(=O)N([C@H](CO)CC(C)C)CC2)cc1OC	–	·	–	–	-59	–	–
COc1ccc(/C=C2\SC(=O)N(CC(=O)Nc3ccc(O)cc3)C2=O)cc1OC	–	·	–	–	–	–	·
CCOC(=O)CSc1ccc2nnc(-c3cccs3)n2n1	–	–	–	–	-51	–	–
COc1cccc2c1C(=O)C[C@]1(CCCC[C@@H]1C)O2	–	·	–	·	–	–	–
N#Cc1c(SCC(=O)Nc2nc3ccccc3s2)sc2c(O)cc(=O)[nH]c12	18µM	·	40µM	·	-78	–	–
